Measured values as given in ChEMBL document CHEMBL4513216, “Probing the Open Global Health Chemical Diversity Library for Multistage-Active Starting Points for Next-Generation Antimalarials” (ACS Infect Dis, 2020).
In all, about 68,000 compounds went through this assay and about 2,700 (4%) showed an effect of 50% or more. The list comes from a sample in which strong results are over-represented; it also holds similar structures and randomly drawn compounds.

test system: Plasmodium berghei; assay: Screen against P. berghei liver stage (PbLuc), transformed with Luciferase, at 2uM; type: functional, HepG2; conditions: tested at 2 uM

Row | Structure (SMILES) | INHIBITION [%]
1 | CCOc1ccc(Cl)cc1C1CCCN1 (stereo not given) | -27.75
2 | Cc1ccc2oc([C@H]3CCN(Cc4ccccc4)C3)nc2c1 | 45.22
3 | CCc1sc(-c2nnc(CNCCn3cccn3)o2)cc1C | -19.27
4 | COC(=O)c1cccc2nc([C@H]3CCN(Cc4ccccc4F)C3)oc12 | 52.36
5 | Cc1occc1C(=O)N1CCCC2(CCN(CCN3CCCC3)C2=O)C1 (stereo not given) | -15.36
6 | CCCc1nnc(N2CCN(c3ccccc3OCC)CC2)o1 | -11.34
7 | CCN(CC)C(=O)[C@@H]1C[C@H](N)CN1C(=O)c1cc2c([nH]c1=O)CCC2 | 22.89
8 | CC(C)c1ccc(-n2cc(O)c(C(=O)N3CCC(C(N)=O)CC3)n2)cc1 | -40.06
9 | O=C(NCCc1noc(C2CCCO2)n1)c1cn2ccsc2n1 (stereo not given) | 40.88
10 | O=C(c1c[nH]c(=O)c(Cl)c1)N1CCc2ccccc2C1 | -15.11
11 | CN(CCCOc1ccccc1Cl)C(=O)CN1CCNC1=O | -9.33
12 | Cc1cc(NCCNc2ccc(C#N)cn2)nc(C)n1 | 21.81
13 | CCOc1cccc(C(=O)Nc2ccn(CC)n2)c1 | 6.64
14 | CCOc1ccc(Cl)c(C(=O)N(C)C)n1 | -23.4
15 | CCCC1COCCN1Cc1ccc(S(=O)(=O)NC)cc1 (stereo not given) | 30.96
16 | Cc1cnn(C2CN(CCOc3ccc(C#N)cc3)C2)c1 | -22.06
17 | Cc1noc(C(C)C)c1C(=O)NCCCN1CCNCC1 | 43.16
18 | CCOc1ccc(Oc2cc(CN)ccn2)cc1 | 16.95
19 | Cc1cc(C(=O)NCCc2cn3nc(C)sc3n2)c(C)o1 | 55.66
20 | CC(C)CNc1nnc(SC(C(=O)NCc2cccnc2)C(C)C)s1 (stereo not given) | -16.56
21 | c1csc(-c2noc(C3CNC3)n2)c1 | 5.98
22 | O=C(C1COCCO1)N1CCN(Cc2ccc3c(c2)CCO3)CC1 (stereo not given) | 83.96

Row | Structure (SMILES) | INHIBITION [%]
23 | Cc1noc2ncc(C(=O)N3CCCC3c3ccsc3)cc12 (stereo not given) | 60.09
24 | CNC(=O)c1nn(C)cc1NC(=O)C(C)n1ncc(Cl)c1C (stereo not given) | -11.07
25 | O=C(c1ccccc1-c1ccccc1)N1C[C@@H]2CNC[C@]2(C(=O)O)C1 | 19.13
26 | O=C(NCC(F)(F)F)c1ccncc1 | 8.22
27 | CS(=O)(=O)NCc1n[nH]c2c1CCN(C(=O)c1ccsc1)C2 | 19.56
28 | CCn1ccnc1CN1CCCN(C(=O)c2cc[nH]n2)CC1 | 0.74
29 | O=C(Cc1ccc(O)c(F)c1)N1CCN(CC2CC2)[C@@H]2CS(=O)(=O)C[C@@H]21 | 30.42
30 | CCN1C[C@@H]2[C@@H](OC)CCN(S(=O)(=O)c3ccccc3F)[C@@H]2C1 | -22.38
31 | COc1no[n+]([O-])c1-c1ccccc1 | 32.19
32 | CS(=O)(=O)N1CCC[C@H]1c1ncnn1-c1ccc2c(c1)OCO2 | -13.17
33 | Cc1ccccc1CN(CCN(C)C)Cc1ccc(C(=O)O)cc1 | 34.07
34 | CN(Cc1ccccc1)C(=O)c1nc(S(C)(=O)=O)n2ccccc12 | 3.9
35 | O=C(C1CCCCC1)N1CCC2(CC1)CNCc1ccccc12 | 31.27
36 | Cc1cccc(CNC(Cc2ccsc2)c2nc(C)c(C)s2)n1 (stereo not given) | 8.75
37 | CCC(CC)n1nc(C)cc1NC(=O)C1CCOC1 (stereo not given) | -3.87
38 | CC(=O)N[C@@H]1CN(C(=O)CC2CCOCC2)C[C@H]1O | -4.48
39 | CCCC1(CO)CCCN(C(=O)CNC(N)=O)C1 (stereo not given) | 3.49
40 | Cc1cc(C)n(C2CN(Cc3noc(-c4ccccc4)n3)C2)n1 | 1.34
41 | Cc1ccc(CN2CCOC3(COCCN(C(C)C)C3)C2)s1 (stereo not given) | -9.22
42 | CN(C)C(=O)c1cccc(CN2CCOC(Cn3cncn3)C2)c1 (stereo not given) | 74.35
43 | COc1ccccc1[C@@H]1CN(C(=O)c2csc(C)n2)C[C@H]1C(=O)O | 10.69
44 | CC(C)c1noc(CN2CCN(C(=O)c3cccnc3O)CC2)n1 | -2.82

Row | Structure (SMILES) | INHIBITION [%]
45 | Cn1c(CN2CCC(OCc3cccnc3)CC2)cc2ccccc21 | 29.36
46 | CN1CCC(n2nc(Cc3cccs3)nc2-c2ccncc2)CC1 | 21.97
47 | CN(C)C(=O)CN1C[C@H]2CN(Cc3cccc(F)c3)C(=O)[C@H]2C1 | 53.98
48 | Cn1cc(CN2CCCC3(CCN(C(=O)c4cnccn4)C3)C2)cn1 (stereo not given) | -9.96
49 | O=C(NC1CC1)[C@H]1C[C@H]2OCC[C@H]2N(Cc2ccc3ccccc3n2)C1 | 0.91
50 | CCc1ccc(CCNc2ncnc3c2CCN(C(=O)C2CC2)C3)cc1 | 55.66
51 | CC[C@@H]1N(Cc2ccsc2)CCC[C@]12CCC(=O)N2CCOC | -27.69
52 | CCn1cc(NC(=O)Nc2ccc3c(c2)OCCO3)cn1 | -27.62
53 | Cc1nn(C)c(C)c1C1CCCN1Cc1nc2ccccc2n1C (stereo not given) | 53.11
54 | O=C(NCCc1cc(F)ccc1F)NCC(O)C1CC1 (stereo not given) | 30.69
55 | CC1CCCCN1C(=O)c1ccn(COc2ccc(F)cc2)n1 (stereo not given) | -12.84
56 | CCOc1ccccc1C(=O)N(C)C(C)c1ccc(S(C)(=O)=O)cc1 (stereo not given) | 91.01
57 | Cc1noc(C)c1S(=O)(=O)N1CCC(Oc2ccccn2)CC1 | -11.22
58 | COCC1CCCN(C(=O)c2ccccc2NCc2cccnc2)C1 (stereo not given) | 22.39
59 | CO[C@@H]1CCN(Cc2cnn(C)c2)[C@@H]2CN(Cc3cccnc3)C[C@@H]21 | 51.05
60 | Cc1ccccc1CNC(=O)CN1CCN(Cc2nccn2C)CC1 | -34.45
61 | Cc1ccccc1CS(=O)(=O)CC(=O)N(C)Cc1ccccc1 | 34.25
62 | CC(=O)Nc1cccc(CN2CCCC2C(=O)Nc2nccs2)c1 (stereo not given) | -4.48
63 | CC(C)C(=O)NS(=O)(=O)c1ccc(F)c(C(F)(F)F)c1 | 18.82
64 | CNc1cc(C)nc(N2Cc3cnn(Cc4ccc(F)cc4)c3C2)n1 | 52.03
65 | COc1ccc(COCC(O)CNC(=O)c2ccc(C)c(F)c2)cc1 (stereo not given) | -7.11
